The values below come from PubChem BioAssay (NCI).

The panel holds about 83,000 compounds, 20% with a hit somewhere; the sample as a whole holds those more often.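 Negative percent growth values reflect cell death: -40 means 40% of the cells present at the start died, and -100 means all died.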 A number with no mark means an inactive call. Calls of active or inactive are those of the source. Rule for the calls: active = growth percent below 10; inactive = the rest.

The test system of this assay is MDA-MB-468 breast. Kind of assay: NCI-60 one-dose screen, 48 h (100 = growth as untreated, 0 = no growth, -100 = all killed). The conditions noted are these: 10 µM unless noted.
Turning to `COc1cc2ncnc(Nc3ccc(F)c(Cl)c3)c2cc1OCC(=O)N1CCN(c2ccc(F)cc2)CC1`, the growth was -7.58% (active).
As for `Nc1ccc2c(c1)Cc1cc(Cl)c(Cl)cc1-2`, the growth is 34.4%.
With `Cn1ccnc1C(=O)/C=C/c1ccc(NC(=O)Nc2ccc(Cl)cc2)cc1` the figure was 43.9%; with `COc1ccc(C(=O)c2cc(C)c(OC)c(C)c2)c(OC)c1N(C(=O)C(Cl)Cl)C(=O)C(Cl)Cl`, 21.6%.
Take `Cn1cc(-c2nc(N)nnc2-c2c[nH]c3ccc(Br)cc23)c2cc(F)ccc21`: the growth is 75.5%.
With `O=C1/C(=C/c2cccc(Cl)c2)CCc2ccccc21` the figure was 93.5%; with `C#CCOC(=O)C(N)CSSCC(N)C(=O)O` (stereo not given), 109%; with `COc1cccc(-c2nc3sccn3c2-c2ccnc(NCCCNS(=O)(=O)c3cccc(Cl)c3)c2)c1`, 24.6%.
Consider `Cc1ncc(C(=O)Nc2ccc(CN3CCN(C)CC3)c(C(F)(F)F)c2)cc1C#Cc1cncc2ncccc12`, for which the growth was 99.3%.
The result for `Nc1nc(-c2cccc([N+](=O)[O-])c2)c(N=Nc2ccc(Br)cc2)s1` reads -45.7% (active); that for `COc1ccc(/C=N/NC(N)=S)c(OC)n1`, 86.4%.
With `NC[C@H](O)c1ccc(O)c(O)c1` the figure was 111%.
The result for `CCn1cc2c(cc1=O)-c1nc3ccccc3c3ccnc(c13)C2=O` reads 72.3%.
Consider `O=C(Nc1cccc(-n2cc(-c3ccncc3)c(-c3ccc(Cl)c(O)c3)n2)c1)c1ccccc1`, for which the growth is 64.1%.
With `OCCN1CCN(c2nc(Nc3ccc(-c4nc5ccccc5[nH]4)cc3)c3cn[nH]c3n2)CC1` the figure was -82.3% (active).
